Results on eight molecules are retold here after PubChem BioAssay (NCI).

Compounds without any hit were thinned out: in the full panel of roughly 83,000, 20% have a hit.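 Activity criterion: percent growth below 10, measured after cells in 96-well plates were exposed to a single compound concentration for 48 hours.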 Values without a mark were called inactive. Calls of active or inactive are those of the source.

What all share (assay): NCI-60 one-dose screen, 48 h (100 = growth as untreated, 0 = no growth, -100 = all killed)
One test concerns EKVX NSCLC. To be noted: 10 µM unless noted.
A further test has as its system SN12C renal. The following applies: 10 µM unless noted.
A further test has as its system UO-31 renal. The following applies: 10 µM unless noted.
In another test the test system is TK-10 renal. The following applies: 10 µM unless noted.
Another test relates to ACHN renal. To be noted: 10 µM unless noted.
A further test deals with CAKI-1 renal. The following applies: 10 µM.
Another test has as its system A498 renal. To be noted: 10 µM unless noted.
The test system of another test is CCRF-CEM leukemia. The following applies: 10 µM unless noted.
A further test concerns MOLT-4 leukemia. The following applies: 10 µM unless noted.
Another test concerns SR leukemia. To be noted: 10 µM unless noted.
The test system of the next test is RPMI-8226 leukemia. The following applies: 10 µM unless noted.
Another test concerns OVCAR-8 ovarian. To be noted: 10 µM unless noted.
In the next test the test system is OVCAR-5 ovarian. To be noted: 10 µM unless noted.
The next test concerns OVCAR-4 ovarian. The following applies: 10 µM unless noted.
In another test the test system is SK-OV-3 ovarian. The following applies: 10 µM unless noted.
The next test concerns IGROV1 ovarian. The following applies: 10 µM unless noted.
The test system of the next test is HS 578T breast. To be noted: 10 µM unless noted.
The next test deals with NCI/ADR-RES ovarian. To be noted: 10 µM unless noted.
A further test deals with SK-MEL-2 melanoma. The following applies: 10 µM unless noted.
A further test relates to OVCAR-3 ovarian. The following applies: 10 µM unless noted.

As to `CS(=O)c1nccc(-c2c(-c3ccc(F)c(OCCc4ccc(F)cc4)c3)nc3sccn23)n1` (centres undefined), the growth with EKVX NSCLC was 36.1%; in the test on SN12C renal, 93.4%; in the test with UO-31 renal it was -45.1% (active); in the test on TK-10 renal, 107%; in the test with ACHN renal it was 37.7%; with CAKI-1 renal, 47.3%. For the same molecule, the growth in the test on A498 renal was 82.2%; in the test with CCRF-CEM leukemia it was 14.5%; with MOLT-4 leukemia, 9.78% (active); with SR leukemia it was -8.59% (active); in the test on RPMI-8226 leukemia it was 18%; with OVCAR-8 ovarian, 66.6%. Further, the growth is 103% in the test with OVCAR-5 ovarian; 82.1% in the test with OVCAR-4 ovarian; 105% with SK-OV-3 ovarian; -40.4% (active) in the test with IGROV1 ovarian; 88.7% in the test on HS 578T breast; 105% in the test with NCI/ADR-RES ovarian.

Take `CC1OC(O[C@@H]2C(O)C(CO)OC(O[C@H]3COC(O[C@H]4CC[C@]5(C)[C@H]6CC[C@]78OC[C@@]9(CC[C@](C)(C=O)C[C@H]97)[C@H](O)C[C@@]8(C)[C@]6(C)CC[C@H]5C4(C)C)[C@@H](OC4OC(CO)[C@@H](O)[C@@H](O)[C@@H]4O)[C@@H]3O)[C@H]2OC2OC[C@@H](O)[C@@H](O)[C@@H]2O)[C@@H](O)[C@@H](O)[C@H]1O` (some centres undefined): the growth in the test on SK-MEL-2 melanoma was -35.2% (active); with EKVX NSCLC it was 22.2%; in the test on UO-31 renal it was -93.6% (active); in the test on TK-10 renal it was 29.5%; in the test with ACHN renal, -82.2% (active); in the test with CAKI-1 renal, -80.7% (active). For the same molecule, the growth in the test with A498 renal was -89.3% (active); with CCRF-CEM leukemia, 4.93% (active); in the test on MOLT-4 leukemia, -36% (active); with SR leukemia, -18.3% (active); in the test with RPMI-8226 leukemia, 32.9%; in the test on OVCAR-8 ovarian, 27.1%. Besides, the growth in the test with OVCAR-5 ovarian was -78.7% (active); in the test on OVCAR-4 ovarian it was -50.9% (active); with SK-OV-3 ovarian, -93.9% (active); in the test on IGROV1 ovarian it was 43.8%; with OVCAR-3 ovarian it was 79.4%; in the test on HS 578T breast it was -36.9% (active). Also, in the test on NCI/ADR-RES ovarian, the growth was 46.1%.

As to `CCN1C(=O)N(CC)C2C1NN=C1SC(c3ccccc3)=CC(=O)N12` (centres undefined), the growth in the test on EKVX NSCLC is 45.6%; in the test with SN12C renal, 36.7%; in the test on UO-31 renal, 43.3%; with TK-10 renal, 62.8%; in the test with ACHN renal, 45.2%; with CAKI-1 renal, 37.5%. The growth in the test with A498 renal was -7.16% (active); in the test on CCRF-CEM leukemia it was 13.2%; with MOLT-4 leukemia, 18.2%; in the test on SR leukemia, 16.2%; in the test on RPMI-8226 leukemia, 4.35% (active); in the test on OVCAR-8 ovarian, 18.2%. For the same molecule, the growth was 29.1% in the test on OVCAR-5 ovarian; 72.5% in the test with OVCAR-4 ovarian; 42.2% with SK-OV-3 ovarian; 41.4% in the test on IGROV1 ovarian; 3.22% (active) in the test on HS 578T breast; 19.2% in the test on NCI/ADR-RES ovarian.

For `CNC(=O)c1cc(Oc2ccc3nc(NC(=O)c4cccc(C(F)(F)F)c4)sc3c2)ccn1`, the growth is 101% in the test on EKVX NSCLC; 96% in the test on SN12C renal; 99.1% in the test with UO-31 renal; 116% in the test with TK-10 renal; 102% in the test on ACHN renal; 93.6% with CAKI-1 renal. In addition, the growth in the test with A498 renal is 87.3%; with CCRF-CEM leukemia it was 109%; with MOLT-4 leukemia, 107%; with SR leukemia, 111%; with RPMI-8226 leukemia, 112%; with OVCAR-8 ovarian, 106%. The growth with OVCAR-5 ovarian is 97.7%; in the test on OVCAR-4 ovarian, 101%; in the test with SK-OV-3 ovarian it was 111%; with IGROV1 ovarian, 107%; in the test with HS 578T breast, 102%; in the test with NCI/ADR-RES ovarian, 101%.

As for `CCN1C(=O)N(CC)C2SC(N/N=C/c3ccccc3)=NC21` (centres undefined), the growth is 9.45% (active) with SK-MEL-2 melanoma; 34.4% with SN12C renal; 54.6% in the test with UO-31 renal; 36% with ACHN renal; 40.1% in the test on CAKI-1 renal; -19.2% (active) in the test on A498 renal. Besides, the growth in the test with CCRF-CEM leukemia was 16.7%; in the test with MOLT-4 leukemia it was 21.4%; with SR leukemia, 18.6%; in the test with RPMI-8226 leukemia it was 21.2%; with OVCAR-8 ovarian, 8.59% (active); in the test with OVCAR-5 ovarian, 51.6%. Also, the growth is 71.6% in the test with OVCAR-4 ovarian; 38.3% in the test on SK-OV-3 ovarian; 28% in the test on IGROV1 ovarian; 15.8% in the test with HS 578T breast; 3.93% (active) in the test with NCI/ADR-RES ovarian.

With `CS(=O)(=O)c1ccc2c(c1)c1c(n2S(=O)(=O)c2ccc(Cl)cc2)CCCC1`, the growth in the test on EKVX NSCLC is 48%; with SN12C renal, 33.1%; in the test on UO-31 renal, 37.8%; in the test with TK-10 renal, 65.7%; with ACHN renal, 46.9%; with CAKI-1 renal, 29.3%. Also, the growth in the test with A498 renal was -11.2% (active); in the test with CCRF-CEM leukemia, 27.3%; in the test with MOLT-4 leukemia, 24.4%; with SR leukemia, 12.3%; with RPMI-8226 leukemia, 19.1%; with OVCAR-8 ovarian it was 31.9%. Further, the growth with OVCAR-5 ovarian was 40.2%; in the test on OVCAR-4 ovarian it was 64.7%; with SK-OV-3 ovarian, 29.7%; with IGROV1 ovarian, 48%; in the test on HS 578T breast, 0.523% (active); in the test on NCI/ADR-RES ovarian, 21%.

On to `Cc1csc(Nc2cccc(Nc3nc(C)cs3)c2)n1`, for which the growth was 61.4% with EKVX NSCLC; 88.2% in the test on SN12C renal; 67.1% with UO-31 renal; 101% with TK-10 renal; 75.4% with ACHN renal; 78.1% in the test with CAKI-1 renal. Moreover, the growth is 47.3% in the test with A498 renal; 89% in the test with CCRF-CEM leukemia; 70.8% with MOLT-4 leukemia; 63.9% in the test with SR leukemia; 62.3% with RPMI-8226 leukemia; 82.7% in the test with OVCAR-8 ovarian. Besides, the growth in the test with OVCAR-5 ovarian is 92%; in the test on OVCAR-4 ovarian, 66.8%; in the test with SK-OV-3 ovarian, 98.7%; in the test with IGROV1 ovarian, 76.6%; in the test with HS 578T breast it was 85.3%; in the test with NCI/ADR-RES ovarian, 66.9%.

With `CNC(=O)c1cc(Oc2ccc3nc(NC(=O)c4cc(C)cc(C)c4)sc3c2)ccn1`, the growth was 82% in the test on EKVX NSCLC; 90.3% in the test on SN12C renal; 78.8% with UO-31 renal; 78.5% in the test with TK-10 renal; 93.4% in the test with ACHN renal; 79% in the test on CAKI-1 renal. The growth was 59.7% in the test with A498 renal; 57.3% in the test with CCRF-CEM leukemia; 58.3% in the test on MOLT-4 leukemia; 30.9% with SR leukemia; 51.9% in the test with RPMI-8226 leukemia; 91.1% in the test on OVCAR-8 ovarian. Further, the growth was 104% with OVCAR-5 ovarian; 77% with OVCAR-4 ovarian; 97.4% in the test with SK-OV-3 ovarian; 88.7% in the test on IGROV1 ovarian; 85.8% with HS 578T breast; 76% with NCI/ADR-RES ovarian.
